According to article PMC8384837, “Expanding the binding specificity for RNA recognition by a PUF domain”:

Assays:
Assay in all cases: yeast three-hybrid, YBZ-1, SC-Leu-His + 0.5 mM 3-AT, 4 days
Conditions in all cases: tags: N-Gal4 AD-HA kept; label: inside an RPR1-promoter hybrid RNA with tandem MS2 sites; ssRNA
PUM1 PUF domain R7-VRR = PUM1 PUF domain R7-VRR (Homo sapiens, UniProt Q14671 828-1176, S1079V;N1080R;E1083R)
Procedure, shortened: (§1)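 Matching RNA elements and Pumilio-1 PUF domain libraries, randomized at the three base-contacting residues of every repeat, were co-expressed from a centromeric plasmid in strain YBZ-1 (LexA–MS2 coat fusion, HIS3 reporter). The repeat regions were PCR-amplified and Illumina-sequenced from cells grown four days on SC-Leu (input) or SC-Leu-His + 0.5 mM 3-AT (selection). The interaction score is the log change in variant frequency from input to selection. It is computed in log2, with a pseudocount of 1 for absent variants.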

PUM1 PUF domain R3-WYR = PUM1 PUF domain R3-WYR (Homo sapiens, UniProt Q14671 828-1176, C935W;R936Y;Q939R)
Procedure, shortened: as §1

PUM1 PUF domain R3-RPW = PUM1 PUF domain R3-RPW (Homo sapiens, UniProt Q14671 828-1176, C935R;R936P;Q939W)
Procedure, shortened: as §1

PUM1 PUF domain R3-LRV = PUM1 PUF domain R3-LRV (Homo sapiens, UniProt Q14671 828-1176, C935L;Q939V)
Procedure, shortened: as §1

PUM1 PUF domain R3-NPG = PUM1 PUF domain R3-NPG (Homo sapiens, UniProt Q14671 828-1176, C935N;R936P;Q939G)
Procedure, shortened: as §1

PUM1 PUF domain R8-RHR = PUM1 PUF domain R8-RHR (Homo sapiens, UniProt Q14671 828-1176, N1122R;Y1123H;Q1126R)
Procedure, shortened: as §1

PUM1 PUF domain R8-RMR = PUM1 PUF domain R8-RMR (Homo sapiens, UniProt Q14671 828-1176, N1122R;Y1123M;Q1126R)
Procedure, shortened: as §1

PUM1 PUF domain R8-RHA = PUM1 PUF domain R8-RHA (Homo sapiens, UniProt Q14671 828-1176, N1122R;Y1123H;Q1126A)
Procedure, shortened: as §1

PUM1 PUF domain R3-IYV = PUM1 PUF domain R3-IYV (Homo sapiens, UniProt Q14671 828-1176, C935I;R936Y;Q939V)
Procedure, shortened: as §1

PUM1 PUF domain R6-IWQ = target: T1, PUM1 PUF domain R6-IWQ (Homo sapiens, UniProt Q14671 828-1176, N1043I;Y1044W)
T1 sequence: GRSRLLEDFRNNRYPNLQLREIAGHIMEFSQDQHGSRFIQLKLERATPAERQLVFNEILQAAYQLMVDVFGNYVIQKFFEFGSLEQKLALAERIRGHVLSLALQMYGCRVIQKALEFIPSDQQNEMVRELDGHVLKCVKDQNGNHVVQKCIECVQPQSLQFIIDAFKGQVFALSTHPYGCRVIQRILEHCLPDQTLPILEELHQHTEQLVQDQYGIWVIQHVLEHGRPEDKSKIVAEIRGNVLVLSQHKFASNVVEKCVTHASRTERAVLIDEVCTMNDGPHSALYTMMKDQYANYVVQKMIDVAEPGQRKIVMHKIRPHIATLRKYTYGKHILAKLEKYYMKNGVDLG
Procedure, shortened: as §1

PUM1 PUF domain R5-RFE = PUM1 PUF domain R5-RFE (Homo sapiens, UniProt Q14671 828-1176, C1007R;R1008F;Q1011E)
Procedure, shortened: as §1

PUM1 PUF domain R5-KRI = PUM1 PUF domain R5-KRI (Homo sapiens, UniProt Q14671 828-1176, C1007K;Q1011I)
Procedure, shortened: as §1

PUM1 PUF domain R5-RVM = PUM1 PUF domain R5-RVM (Homo sapiens, UniProt Q14671 828-1176, C1007R;R1008V;Q1011M)
Procedure, shortened: as §1

PUM1 PUF domain R5-DHN = PUM1 PUF domain R5-DHN (Homo sapiens, UniProt Q14671 828-1176, C1007D;R1008H;Q1011N)
Procedure, shortened: as §1

## GGCUAGAACUAGUGGAUCCCCCGGCGCCCGGCGGCUCGAGCCCGGGUAAGUUUAAAUAGUCUGCAUGCCGCCGGGCGCCAUGCCUGCAGGUCGACUCUAGAAAACAUG
PUM1 PUF domain R7-VRR
  binding signal: 2.18 log2 enrichment (interaction score)

## GGCUAGAACUAGUGGAUCCCCCGGCGCCCGGCGGCUCGAGCCCGGGUAAGUGUAAUUAGUCUGCAUGCCGCCGGGCGCCAUGCCUGCAGGUCGACUCUAGAAAACAUG
PUM1 PUF domain R3-WYR
  binding signal: 2.58 log2 enrichment (interaction score)
PUM1 PUF domain R3-RPW
  binding signal: 2.6 log2 enrichment (interaction score)
PUM1 PUF domain R3-LRV
  binding signal: 1.41 log2 enrichment (interaction score)
PUM1 PUF domain R3-NPG
  binding signal: 2.86 log2 enrichment (interaction score)

## GGCUAGAACUAGUGGAUCCCCCGGCGCCCGGCGGCUCGAGCCCGGGUAAGCGUAAAUAGUCUGCAUGCCGCCGGGCGCCAUGCCUGCAGGUCGACUCUAGAAAACAUG
PUM1 PUF domain R8-RHR
  binding signal: 6.54 log2 enrichment (interaction score)
PUM1 PUF domain R8-RMR
  binding signal: 3.05 log2 enrichment (interaction score)
PUM1 PUF domain R8-RHA
  binding signal: 4.75 log2 enrichment (interaction score)

## GGCUAGAACUAGUGGAUCCCCCGGCGCCCGGCGGCUCGAGCCCGGGUAAGUGUAAGUAGUCUGCAUGCCGCCGGGCGCCAUGCCUGCAGGUCGACUCUAGAAAACAUG
PUM1 PUF domain R3-IYV
  binding signal: 4.55 log2 enrichment (interaction score)
PUM1 PUF domain R3-WYR
  binding signal: 2.45 log2 enrichment (interaction score)
PUM1 PUF domain R3-LRV
  binding signal: 3.77 log2 enrichment (interaction score)

## GGCUAGAACUAGUGGAUCCCCCGGCGCCCGGCGGCUCGAGCCCGGGUAAGUGAAAAUAGUCUGCAUGCCGCCGGGCGCCAUGCCUGCAGGUCGACUCUAGAAAACAUG
PUM1 PUF domain R6-IWQ
  binding signal: 4.87 log2 enrichment (interaction score)

## GGCUAGAACUAGUGGAUCCCCCGGCGCCCGGCGGCUCGAGCCCGGGUAAGUGUCAAUAGUCUGCAUGCCGCCGGGCGCCAUGCCUGCAGGUCGACUCUAGAAAACAUG
PUM1 PUF domain R5-RFE
  binding signal: 4.53 log2 enrichment (interaction score)
PUM1 PUF domain R5-KRI
  binding signal: 4.51 log2 enrichment (interaction score)
PUM1 PUF domain R5-RVM
  binding signal: 2.54 log2 enrichment (interaction score)

## GGCUAGAACUAGUGGAUCCCCCGGCGCCCGGCGGCUCGAGCCCGGGUAAGUGUGAAUAGUCUGCAUGCCGCCGGGCGCCAUGCCUGCAGGUCGACUCUAGAAAACAUG
PUM1 PUF domain R5-DHN
  binding signal: 2.35 log2 enrichment (interaction score)
